Hit rate of the full screen: of about 120,000 compounds, about 370 (0.31%) were called active. Inconclusive results (about 4%) are left out. This is one part of a sample in which actives are shown more often than they occur. Values without a mark were called inactive. Calls follow the shape of the full dose curve.
experiment: Primary qHTS Assay for Foot and Mouth Disease Virus Antivirals against NCGC Sytravon and CBC Compound Libraries: Renilla Luciferase Signal; details: FMDV replicon cells; series mostly up to 57.5 µM; activity change, negative = inhibition: at the top concentration; also: nearly all actives have a fitted effect of over 55% in size
% is scaled to controls: 0 for no effect and ±100 for the full control effect; potency is read from the fitted curve at half-maximal effect.

Row | SMILES | activity change, negative = inhibition | Potency
1 | CCCN(CC(=O)Nc1cccc(C(=O)NC2CC2)c1)Cc1nnc(-c2cccs2)o1 | 69.5% | 
2 | CCC(Nc1ccc2oc(C)nc2c1)C(=O)Nc1ccc(F)cc1 (stereo not drawn) | 39.3% | 
3 | Nc1nccnc1C(=O)NCCc1ccc(F)cc1 | 9.21% | 
4 | CSCCCNC(=S)NNC(N)=O | 8.02% | 
5 | Cc1nc(-c2ccc(F)cc2)sc1C(=O)N[C@H](C(=O)O)C(C)C | 23.8% | 
6 | Cc1[nH]c2ccccc2c1C(C(=O)O)N1CCN(Cc2ccccn2)CC1 (stereo not drawn) | -14.3% | 
7 | CCCNC(=O)c1ccc(NC(=O)CCc2ccccc2)cc1 | -4.2% | 
8 | CCOC(=O)C1=C(CNCc2ccc(C)cc2)NC(=O)NC1c1ccc(Cl)cc1 (stereo not drawn) | -10.7% | 
9 | COc1ccc(CNc2oc(-c3ccc(C)cc3)nc2C#N)cc1 | 0% | 
10 | Cc1cc(C(C)(C)C)cc(C)c1CCNC(=O)c1ccc(NC(=O)CC#N)cc1 | -11.7% [at 1.06 µM] | 
11 | CCCCCCCCc1ccc(-c2ccc(CC)cc2)nc1 | -6.84% [at 1.06 µM] | 
12 | O=C(Nc1ccc2oc(-c3cccc(Br)c3)nc2c1)c1cccs1 | -3.52% | 
13 | CC(C)OCc1ccccc1CNC(=O)c1nccnc1N | 27.4% | 
14 | CCc1cccc(-n2nnc(-c3nsc(NC(=O)c4ccc(C)cc4)n3)c2C)c1 | -4.67% | 
15 | COc1ccc(OC)c(CCNC(=O)CSCc2cnn(-c3ccccc3)c2-n2cccc2)c1 | -0.795% | 
16 | COC(=O)c1ccc(C2C(c3ccccc3)=C(O)C(=O)N2c2ccc(Cl)cc2)cc1 (stereo not drawn) | 16.2% | 
17 | CC(C)Cn1c(=O)c2ccccc2n2c(SCC(=O)Nc3ccc(F)cc3F)nnc12 | -5.31% | 
18 | Cc1ncsc1C(=O)NCc1ccc(N2CCCCCC2)nc1 |  | 12.6 µM (active)
19 | COc1ccc(NC(=O)COC(=O)c2nn(C)c(=O)c3ccccc23)cc1Cl | -4.42% | 
20 | Cc1csc(/C(C#N)=C\NC2CC(C)(C)NC(C)(C)C2)n1 | -1.6% | 
21 | O=C(NCc1cccs1)C1CCN(c2nccn3nc(-c4ccccc4)cc23)CC1 | 11.8% | 
22 | COc1ccc(-n2nnc(-c3nsc(NC(=O)c4ccc(C)c(C)c4)n3)c2C)cc1Cl | 20.9% | 

Row | SMILES | activity change, negative = inhibition | Potency
23 | Cc1cccc(NC(=O)CSc2ncnc3ccccc23)c1 | -11.7% | 
24 | Cc1[nH]n(-c2nc(-c3ccccc3)cs2)c(=O)c1CC(=O)Nc1cccc(Cl)c1 | -4.92% | 
25 | COC(=O)C(N)Cc1ccc2ccccc2c1 (stereo not drawn) | -8.69% [at 1.06 µM] | 
26 | Cc1cnc(NC(=O)c2nc(C)n(-c3ccc(F)cc3)n2)s1 | 0.0004% | 
27 | O=C(NCc1ccc2c(c1)CCN2C(=O)c1ccccc1)Nc1cc(F)ccc1F |  | 8.91 µM (active)
28 | COc1ccc(OC)c(C2c3c(n[nH]c3C)Nc3[nH]c(=O)[nH]c(=O)c32)c1 (stereo not drawn) | 11.2% | 
29 | CCCn1nc(C(=O)Nc2ncc(Cc3ccc(F)cc3)s2)ccc1=O |  | 25.1 µM (active)
30 | COc1ccc(Cl)cc1NC(=O)COC(=O)c1nn(C)c(=O)c2ccccc12 | -3.84% | 
31 | CCOc1ccc(-c2noc(-c3nnn(-c4ccc(C(C)C)cc4)c3N)n2)cc1 | 13.1% | 
32 | CCOC(=O)c1c(S(=O)(=O)Nc2cc(Cl)c(OC)cc2OC)c(C)n(C)c1C | 40.2% | 
33 | Cc1cccc(CN2CCN(Cc3cc(=O)oc4c(C)c(O)ccc34)CC2)c1 |  | 20 µM (active)
34 | C#CC[N+]1(C)C(C)CCCC1C (stereo not drawn) | -0.993% | 
35 | Nc1nccnc1C(=O)NCc1ccnc(Oc2ccccc2)c1 |  | 31.6 µM (active)
36 | COc1cc(CNC(=O)C(C)Oc2ccccc2)ccn1 (stereo not drawn) | -11.8% | 
37 | COC(=O)c1cc(NC(=O)CSc2nnc(Cc3ccc(OC)cc3)n2C)ccc1Cl | 5.38% | 
38 | CCc1ccc(/C=C/C(=O)c2cc3ccccc3oc2=O)cc1 | 47.5% | 
39 | CN(C)CCNC(C(=O)O)c1c[nH]c2cc(F)ccc12 (stereo not drawn) | 3.52% | 
40 | N#Cc1ccc(-c2ccc(OCc3ccccc3C#N)cc2)cc1 | 16.3% | 
41 | COc1cc(CNC(=O)Cc2ccc(OC)c(OC)c2)ccn1 | 4.31% | 
42 | CC(C)(C)c1ccc2c(c1)OCCOCCOCCOc1ccc(C(C)(C)C)cc1OCCOCCOCCO2 |  | 25.1 µM (active)
43 | O=C(COc1ccc2c(c1)CCC2)OCC(=O)c1ccc2c(c1)OCCO2 | 5.29% | 
